Nrf2 block = Nrf2 qHTS screen for inhibitors | Potency, µM (doses to about 46 µM), for the others: top-dose activity change, negative = inhibition, actives largely listed as inhibitors | 2.1% of 360,000 active | A549 ARE-Fluc reporter, luciferase luminescence, 18-24 h; note: potency is the fitted concentration of half-maximal effect; % is set by controls: 0 for no effect and ±100 for the full control effect; nearly all actives have a fitted effect of over 60% in size
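Nrf2 function is reported as luminescence of an ARE-controlled luciferase in A549 cells. Compounds were tested at several concentrations, and a CellTiter-Fluor read on the same wells flagged cytotoxicity.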
IL2 activator = qHTS of IL-2 Activators; IL-2 activation reporter assay, cell-based qHTS; stimulated with anti-CD3/CD4/CD28 beads; in transgenic mouse T cells; activation, % (series mostly up to about 46 µM); 0.065% of 360,000 active; in the data active = activation above about 50%; inconclusive = mostly about 30% to 49%; note: 0% is about no effect
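Using fluorescent plate cytometry, EGFP and DsRed are detected in transgenic mouse T cells stimulated 18 h at 37 degrees C with antibody-coated beads after 60 min compound pretreatment.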
A549 tox = Nrf2 qHTS screen for inhibitors: counterscreen for cytotoxicity. A549 ARE-Fluc cells, CellTiter-Fluor viability, 18-24 h. Potency, µM (titrated, usually from 46 µM), for the others: at the top dose activity change, negative = cytotoxicity, actives largely listed as inhibitors. 0.16% of 390,000 active; note: potency is the fitted concentration of half-maximal effect; % is set by controls: 0 for no effect and ±100 for the full control effect
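A549 ARE_Fluc cells in 5% FBS OPTI-MEM were exposed to compounds in concentration-response for 18-24 h at 37 deg C. Viability was read by CellTiter-Fluor fluorescence (Ex 405/Em 525) after 30 min, before the luciferase read.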
miR-21 reporter = qHTS Assay for Modulators of miRNAs and/orActivators of miR-21; Potency, µM (doses to about 38.3 µM), inactives show top-dose activity change, positive = activation, actives largely listed as activators; HeLa miR-21 FLuc reporter, luciferase, 48 h; AID 2288, 2010; 340,000 tested, under 10 active;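 note: % of control where 0% means no effect; miR-21 action dims this reporter so a rising signal means less miR-21 action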
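Using DMEM plus 10% FBS, HeLa miR-21-FLuc cells are incubated with test compounds (final up to about 40uM) for 48 hours; firefly luciferase signal is then imaged following reagent-mediated lysis.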
Nrf2 ARE act = qHTS of Nrf2 Activators; AREc32 ARE-luciferase reporter (MCF7-derived line), luminescence, 24 h; Potency, µM (highest dose often 46.1 µM), inactives show at the highest dose activation, usual class: activators; 0.31% of 410,000 active; note: potency is the fitted concentration of half-maximal effect; % of control where 0% means no effect; nearly all actives have a fitted effect of over 65% in size
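Steps: seed AREc32_Fluc cells (1000/well, 5% FBS OPTI-MEM); incubate overnight at 37 deg C; add 23 nL compound; incubate 24 hr; add Steady-Glo; hold 30 min RT; read luminescence.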
ClpP mod = qHTS Assay for Activators of ClpP; ATP-dependent Clp protease proteolytic subunit (Bacillus subtilis (strain 168)), P80244; purified B. subtilis ClpP, FRET peptide cleavage, 20 min; Potency, µM (top dose mostly 57.5 µM), for inactives: top-dose activity change, negative = active; 1.9% of 340,000 active; AID 651965, 2013; active = well fitted falling curve with a large enough effect; inconclusive = small, poorly fitted or top-dose-only effect; inactive = no such curve, though single readings can be large or run the other way; note: potency is the fitted concentration of half-maximal effect; the source files actives as falling curves though it sought activators and does not explain the sign; nearly all actives have a fitted effect of over 65% in size
Target sequence (P80244 whole entry, looked up): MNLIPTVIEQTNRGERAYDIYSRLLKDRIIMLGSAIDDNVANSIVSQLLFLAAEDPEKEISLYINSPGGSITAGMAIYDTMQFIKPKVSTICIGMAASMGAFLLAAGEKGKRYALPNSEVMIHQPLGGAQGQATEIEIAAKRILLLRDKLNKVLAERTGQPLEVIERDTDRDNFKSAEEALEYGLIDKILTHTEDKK
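Buffer: 100 mM Tris/HCl pH8, 100 mM KCl, 0.05% low protease BSA, 2.5% glycerol, 0.01% Tween-20. ClpP 10 microg/mL final; 20 min RT; delta FRET normalized to ADEP and DMSO controls.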
The depositor's hits bear a star; ? = inconclusive; . = no result given; [ ] = dose if it differs, or a comment. In the library only some 3.7% were active in any assay of this set; here they are far more common. Unless noted, calls come from the whole dose curve; as a rule, active = well fitted curve in the direction sought with a large enough effect; inconclusive = small, poorly fitted or top-dose-only effect, or another doubt; inactive = no such curve, though single readings can be large; an effect the other way counts as inactive or inconclusive.

SMILES	Nrf2 block	IL2 activator	A549 tox	miR-21 reporter	Nrf2 ARE act	ClpP mod
CCc1ccc(CNC(=O)c2cnc3sc(N(CC)CC)nn3c2=O)cc1	-2%	.	1%	2%	1%	13µM*
COC(=O)c1[nH]c2cc(OC)c(OC)cc2c1NC(=O)Oc1ccccc1	.	-6	26%	-8%	0%	32µM*
CCCCc1cc(=O)oc2cc(OCc3nn[nH]n3)c(Cl)cc12	6%	0	2%	0%	0%	28µM*
CCCCn1nnc(NC(=O)c2ccc(-c3cccc(Cl)c3)o2)n1	?	-2	-8%	-28%	2%	32µM*
CCOC(=O)c1c(C)nc2sc3c(=O)n(-c4ccc(C(C)=O)cc4)nnc3c2c1-c1ccc(OC)cc1	15µM*	0	-20%	3%	0%	-2%
Cc1ccc2oc(/N=C(\N)NC(=O)C3CC3)nc2c1	?	0	11%	18%	0%	-2%
Cc1ccc2c(c1)N(C(=O)c1ccc(F)cc1)C(C)(C)CC2(C)c1ccccc1 (centres undefined)	-20%	.	15%	16%	-1%	-1%
COc1ccc(-n2c(-c3ccc(Br)cc3)c[n+]3c2CCCCC3)cc1	?	-1	-2%	?	3%	.
Cc1ccccc1Cn1c(CN2CCC(C(=O)NCCN(C)C)CC2)cc2ccccc21	.	.	-6%	-1%	12%	-2%
CCCCCCN1C=CC(=C2C(=O)c3ccccc3C2=O)C=C1	?	?	-1%	-28%	-1%	0%
O=C1/C(=C/c2cccs2)SC(=S)N1c1cccc(O)c1	13%	0	-2%	-45%	9%	.
CCN1C=CC(=C2C(=O)c3ccccc3C2=O)C=C1	1.6µM*	0	-2%	?	-3%	0%
O=C(O)c1ccccc1OC1=NS(=O)(=O)c2ccccc21	14%	.	-2%	.	.	.
Cn1c(=O)c2sccc2n2c(CCC(=O)NCc3ccccc3)nnc12	10%[9.27 µM]	.	4%	10%	-1%	?
COc1ccc(OC)c(NC(=O)Cn2c(=O)n(Cc3ccco3)c(=O)c3cc(OC)c(OC)cc32)c1	?	.	-3%	1%	1%	-9%
Cc1ccccc1OCC(=O)Nc1ccccc1CO	.	1	8%	-26%	10µM*	2%
Cn1nc(C(=O)N2CCN(S(=O)(=O)c3ccc(Cl)cc3)CC2)c2ccccc2c1=O	23µM*	-5	-8%	.	0%	1%
CC(=O)c1c(C)[nH]c(C(=O)Nc2cccc(S(=O)(=O)N3CCCC3)c2)c1C	?	0	-9%	.	21%	0%
CC(C)(C)OC(=O)CC(=O)NNC(=O)c1nc2ccccc2[nH]1	-1%	.	-8%	.	.	.
Cc1ccc(C(=O)CC2(O)C(=O)N(Cc3ccc4c(c3)OCO4)c3ccccc32)cc1 (centres undefined)	-20%	-2	-5%	-14%	3%	16µM*
COc1ccc(CCNC(=O)COc2ccc(N(C)S(=O)(=O)c3ccc(C)cc3)cc2)cc1OC	26µM*	0	-3%	7%	2%	.
COc1ccc(C(NCC(=O)NC(C)c2ccc(Cl)cc2)c2ccccc2)cc1 (centres undefined)	15µM*	2	?	0%	4%	0%
Cc1cc(=O)n(CC(=O)N2CCN(c3ccc(F)cc3)CC2)c2c1c(C)nn2C	?	.	-1%	29%	0%	-7%
CCCCNC(=O)Cn1c(=O)n(C)c2ccccc21	-3%	-1	2%	-8%	0%	1%
CC(=O)Nc1cccc(S(=O)(=O)Nc2ccc(C)c(C)c2)c1	?	.	-1%	.	.	.
SMILES	Nrf2 block	IL2 activator	A549 tox	miR-21 reporter	Nrf2 ARE act	ClpP mod
N#Cc1ccc(-c2ccco2)nc1SCc1ccccc1	8%	0	-9%	5%	?	10µM*
Cn1cc(/C=C/c2cc[n+](C)cc2)c2cc(Cl)ccc21	10µM*	104*	?	?	0%	.
CC1(C)CC2CC(C)(CN2S(=O)(=O)c2cccc(C(=O)O)c2)C1 (centres undefined)	3%	-1	0%	.	0%	1%
O=C(CSc1cn(CCNC(=O)c2ccccc2F)c2ccccc12)Nc1ccc2c(c1)OCCO2	3%	.	-2%	?	1%	-2%
O=C(NC1CC1)c1ccc2nc(-c3ccco3)c(-c3ccco3)nc2c1	-24%	.	-10%	.	.	-21%
COc1ccc(C(F)(F)F)cc1NC(=O)C(OC(=O)CNC(=O)c1ccccc1)c1ccccc1 (centres undefined)	12%	.	7%	.	.	.
Nc1ncc(-c2ccccc2)c(-c2ccc(OCc3ccccc3)cc2O)n1	23µM*	1	-15%	-11%	0%	.
O=C(/C(C=Nc1ccc(F)cc1)=C(/O)c1ccco1)C(F)(F)F	?	1	-4%	-74%	?	25µM*
CCOC(=O)Cn1c(C)nc2c(C(=O)OCC)sc(C)c2c1=O	.	1	5%	-4%	0%	32µM*
Cc1ccc(C(=O)N2CCN(c3ccc(NC(=O)COc4ccccc4C)cc3)CC2)cc1	21µM*	-4	?	30%	0%	22%
O=C(/C=C/c1ccccc1Br)c1ccc2c(c1)OCO2	?	-5	8%	-18%	?	1%
Cc1cc(C)cc(NC(=O)CN2CCc3cc4c(cc3C2C)OCCCO4)c1 (centres undefined)	26µM*	-2	-17%	-1%	0%	-3%
COC(=O)c1cc(CSc2nc3ccccc3c(=O)n2C)oc1C	18µM*	0	5%	-2%	3%	.
Oc1ccc(Br)cc1-c1cc(-c2ccco2)[nH]n1	.	-2	3%	-8%	3.5µM*	-3%
Cc1noc(C)c1-c1ccc2ncnc(NC(C)c3ccccc3)c2c1 (centres undefined)	23µM*	.	6%	.	.	.
CC(/C=N/NC(=O)Cc1cccs1)=C\c1ccco1	26%	-1	-13%	-49%	14µM*	0%
COc1ccc(C(=O)NCCc2sc(-c3ccc(Cl)cc3)nc2C)c(OC)c1	.	.	-9%	9%	7%	4%
Cn1cc(/C=C/c2ccnc3ccccc23)c2ccccc21	.	.	.	.	.	-1%
Cc1oc(-c2cccc3ccccc23)nc1CN1CCN(c2ncnc3ccccc23)CC1	18µM*	-1	?	28%	0%	.

Compound activity: PubChem, National Center for Advancing Translational Sciences (NCATS)
